An excerpt weighted towards active compounds, which were near 4.2% of everything screened.
Pyk2 oligo antag – blocks oligomerization of human Pyk2 in cells; Q14289; Q293 cells, Pyk2 FERM NanoBiT luminescence; active compounds read low; z-score (the deposit names both 25 µM and 10 µM); 0.83% of 99,000 active; AID 1347419;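 active = Z-score of -3 or lower, scaled per plate to the spread of control and sample wells; inactive = z-score above -3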;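 also: negative z-score means lost luminescence so less FERM oligomerization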
Target sequence (Q14289 whole entry, looked up): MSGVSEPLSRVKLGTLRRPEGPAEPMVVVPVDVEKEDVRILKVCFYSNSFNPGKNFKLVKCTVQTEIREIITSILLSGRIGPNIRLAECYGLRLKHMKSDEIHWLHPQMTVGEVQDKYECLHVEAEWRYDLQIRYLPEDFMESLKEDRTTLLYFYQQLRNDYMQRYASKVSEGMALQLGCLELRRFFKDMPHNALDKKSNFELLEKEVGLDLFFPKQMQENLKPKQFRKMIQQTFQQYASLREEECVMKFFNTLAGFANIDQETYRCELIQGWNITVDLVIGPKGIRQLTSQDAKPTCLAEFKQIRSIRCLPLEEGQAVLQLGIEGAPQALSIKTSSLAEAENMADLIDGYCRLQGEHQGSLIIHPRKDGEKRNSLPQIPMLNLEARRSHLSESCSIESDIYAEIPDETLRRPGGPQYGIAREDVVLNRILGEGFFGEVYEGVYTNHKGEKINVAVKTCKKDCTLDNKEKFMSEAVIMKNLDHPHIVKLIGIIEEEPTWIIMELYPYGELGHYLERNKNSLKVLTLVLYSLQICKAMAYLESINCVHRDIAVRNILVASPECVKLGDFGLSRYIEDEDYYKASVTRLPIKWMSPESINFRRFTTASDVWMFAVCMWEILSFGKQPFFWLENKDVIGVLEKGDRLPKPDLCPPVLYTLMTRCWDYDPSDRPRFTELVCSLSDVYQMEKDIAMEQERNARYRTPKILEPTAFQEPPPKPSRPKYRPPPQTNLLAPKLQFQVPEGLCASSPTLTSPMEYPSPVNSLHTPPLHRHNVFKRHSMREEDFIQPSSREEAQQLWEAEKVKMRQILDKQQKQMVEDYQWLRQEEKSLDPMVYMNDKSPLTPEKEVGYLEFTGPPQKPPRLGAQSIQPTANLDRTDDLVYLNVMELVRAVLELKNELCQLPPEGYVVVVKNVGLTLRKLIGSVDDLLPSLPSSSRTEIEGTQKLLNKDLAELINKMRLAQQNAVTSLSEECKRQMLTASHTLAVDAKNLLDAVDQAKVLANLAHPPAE
Cav3 T inh – inhibitors of human Cav3.2 T-type calcium channel; O95180; Cav3.2-expressing cells, Fluo-4 calcium fluorescence FDSS; active compounds read low; B-score at 10 µM; 4% of 100,000 active; AID 449739;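 active = single-dose well whose peak fluorescence ratio is a statistical outlier from its plate by either plate-standardised score or position-corrected B-score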
CD11b adhes inh – CD11b/CD18-fibrinogen binding inhibition; inhibition, % at 10 µM; P05107+P11215; 0.54% of 93,000 active; K562 CD11b/CD18 adhesion to fibrinogen, ATPlite luminescence; Mn2+ added to activate the integrin; AID 1497;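 active = primary inhibition of 50% or more at 10 µM, then 40% or more on retest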
E coli RNAP – blocks E. coli RNA polymerase transcription | P0A8V2 | fluorescence transcription assay | inhibition, %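 (tested at 10 µM)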 | 0.2% of 62,000 active | AID 559; in the data active = inhibition above about 20%
CD11b adhes enh – increases human CD11b/CD18 adhesion to fibrinogen; 0.07% of 93,000 active; activation, % at 10 µM; AID 1499; K562 CD11b/CD18 adhesion to fibrinogen, ATPlite luminescence;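 active = 10 µM primary screen giving 50% or more activity, confirmed by 40% or more on retest at that dose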
Hits are given with their value; - = inactive; . = not tested or not shown.

SMILES	Pyk2 oligo antag	Cav3 T inh	CD11b adhes inh	E coli RNAP	CD11b adhes enh
O=C(NCCc1ccc(Cl)cc1)C1CCN(S(=O)(=O)c2cccs2)CC1	-	-6.7	-	.	-
Sc1oc(-c2ccccc2)cc1C=Nc1ccccc1	-	-	-	.	-
Cc1csc(NC(=O)Cc2c[nH]c3ccccc23)n1	-	-4.1	-	.	-
COC/C=C/C1=CC2=CC(=O)C(C)(OC(=O)c3cnc4ccccc4n3)C(=O)C2=CN1C1CCCC1 (configuration not stated)	.	-	.	.	.
COCCn1c(C)cc(C2=NNC(=Nc3ccc(OC)cc3)SC2)c1C	-	-	-	.	81
Clc1cccc(-c2nc(NCc3cccnc3)c3ccccc3n2)c1	-3.7	-	-	.	-
CCN(CC)S(=O)(=O)c1ccc(NC(=O)CC(NC(C)=O)c2ccccc2)cc1 (configuration not stated)	-	-	-	.	-
CC1CC(C)(C)N2C(=O)C3(Nc4ccccc4S3)c3cccc1c32 (configuration not stated)	-	-4.7	-	.	-
COc1ccc(N2CCN(C(=O)c3cc4c(-c5ccc(Cl)cc5)nn(C)c4s3)CC2)cc1	.	-	-	-	-
COc1cc(-c2nnc(SCC3(c4ccc(Br)cc4)OCCO3)o2)cc(OC)c1OC	-	-	-	.	-
CN(C)c1ccc(/C=C(\C#N)C(=O)Nc2nc3c(s2)CCN(Cc2ccccc2)C3)cc1	-	-4	-	.	-
O=C(OC(C(=O)Nc1cccc(C(F)(F)F)c1)c1ccccc1)C1CCCCC1 (configuration not stated)	.	.	-	.	-
Cc1cccc(C)c1NC(=S)NC(C)CCc1ccccc1 (configuration not stated)	.	.	-	.	-
CCOc1ccc(Cn2c(C)nc([N+](=O)[O-])c2SCC(O)CCl)cc1[N+](=O)[O-] (configuration not stated)	-	-	-	.	-
Cc1ccc(C)c(Cn2cnc3c(cnn3C(C)(C)C)c2=O)c1	-	-4.8	-	-	-
C=CCNC(=O)c1onc(CSc2cccc(OC)c2)c1C(=O)NCC=C	.	-	.	.	.
O=[N+]([O-])c1cc(S(=O)(=O)Nc2cccc(C(F)(F)F)c2)ccc1-n1nnc2ccccc21	-	-5.6	95	.	-
COc1ccc(OC)c(NC(=O)CSc2nnc(C3CCCCC3)n2-c2ccccc2)c1	-	-7.4	.	.	.
COC(=O)c1cc(-c2c(C)oc3cc(OC(C)C)ccc3c2=O)c(C)o1	-	-	-	-	-
CCOC(=O)N1CCN(C(=O)c2oc3ccc(S(=O)(=O)N4CC(C)CC(C)C4)cc3c2C)CC1 (configuration not stated)	-	-	.	-	.
CCOc1ccc(NC(=O)CS(=O)(=O)c2cn(C)c3ccccc23)cc1	.	-	-	.	-
CCOC(=O)N1CCC(Nc2c(N3CCN(c4cc(Cl)ccc4C)CC3)c(=O)c2=O)CC1	.	-4.1	-	-	-
Nc1nc(C2CCCN2S(=O)(=O)c2ccc(Cl)cc2)cs1 (configuration not stated)	-3.2	-	-	-	-
COc1cccc2c1C(=O)O/C2=C/c1ccc2c(c1)OCO2	-	-	52	.	-
CN(C)S(=O)(=O)c1cccc(NC(=O)COC(=O)c2ccc(Br)o2)c1	-	-	.	.	.
SMILES	Pyk2 oligo antag	Cav3 T inh	CD11b adhes inh	E coli RNAP	CD11b adhes enh
COCCn1c(C)cc(C2=NNC(=Nc3ccccc3)SC2)c1C	-	-	-	.	-
COc1cccc(COc2cc3ccccc3nc2C)c1	-	-	.	.	.
O=[N+]([O-])c1ccc2c(c1)C(N1CCOCC1)/C(=C/COc1ccc(Cl)cc1Cl)O2 (configuration not stated)	-	-3.6	-	.	-
CCN(CC)C(=O)C(=O)N/N=C/c1ccc(C(=O)OC)cc1	.	.	-	.	-
CN(C)c1ccc(C2C=C(c3ccc(Cl)cc3OC(F)F)Nc3ncnn32)cc1 (configuration not stated)	-	-5.9	-	-	-
Cc1ccc(S(=O)(=O)n2nc(OC(=O)c3c(-c4ccccc4Cl)noc3C)cc2N)cc1	-	-7.4	-	-	-
CCOC(=O)c1cnn(-c2sc(C(=O)OCC)c(C)c2C(=O)OCC)c1N	-	-3.3	.	-	.
CC(=O)C1=C(C)OC(N)=C(C#N)C1c1cc2cc(C)c(C)cc2nc1Cl (configuration not stated)	-	.	-	.	-
N#Cc1ccccc1Cn1c(=O)n(C2CCCC2)c(=O)c2ccccc21	-	-5.08	-	.	-
CC(C)(C)NC(=O)c1cc([N+](=O)[O-])ccc1N1CCCCC1	.	.	-	.	-
OC1CCCN(c2c3c(nc4cc(-c5cccc(Cl)c5)nn24)CCC3)C1 (configuration not stated)	-3.2	-	.	-	.
CCOc1ccc(C(=O)NC(=S)Nc2ccc(NC(=O)c3ccco3)c(C)c2)cc1[N+](=O)[O-]	.	.	-	.	-
C=CCn1c(SCc2c(C)noc2C)nc2sc3c(c2c1=O)CCCCC3	-	-4.3	-	-	-
Fc1ccccc1N1CC(c2ccccc2)C(c2cccs2)=N1 (configuration not stated)	-	-	-	.	-
Cc1c(CCO)c(=O)n(-c2ccccc2)n1S(=O)(=O)c1c(Cl)cc(Cl)cc1Cl	-	-5.5	.	.	.
O=C(NNC(=O)c1ccco1)c1cccc([N+](=O)[O-])c1	-	-	-	.	-
CCN(CC)c1ccc2cc(-c3nc4ccccc4[nH]3)c(=O)oc2c1	-	-7.3	-	-	-
CCOc1ccc(N(CC(=O)NC2CCCC2)C(=O)CSc2nnc(COc3ccccc3)o2)cc1	-	-5.37	-	.	-
OCCCn1c(C(CO)Nc2nc(-c3ccc(Cl)cc3)cs2)nc2ccccc21 (configuration not stated)	.	-	.	.	.
Cc1ccc(-n2c(C)cc(C(=O)OCC(=O)N(CC(C)C)C3CCS(=O)(=O)C3)c2C)cc1 (configuration not stated)	-	-8.17	-	-	-
CCN(CC)S(=O)(=O)c1cc([N+](=O)[O-])ccc1NNC(=O)Nc1ccccc1OC	-	-9.1	-	.	-
Cc1ccc(/C=C/C(=O)C2C(=O)c3ccccc3C2=O)cc1	-	-	95	.	-
CC1CC(N(C(=O)c2ccccc2Cl)c2ccccc2)c2ccccc2N1 (configuration not stated)	-3.65	.	-	.	-
Cc1nc2sc(C(c3ccco3)N3CCN(C(c4ccccc4)c4ccccc4)CC3)c(O)n2n1 (configuration not stated)	.	-5.4	-	-	-
Cc1noc(C)c1CSc1nc2sc3c(c2c(=O)n1C)CCCC3	-	-	-	.	-
SMILES	Pyk2 oligo antag	Cav3 T inh	CD11b adhes inh	E coli RNAP	CD11b adhes enh
CC(Cc1ccc(O)c(O)c1)C(C)Cc1ccc(O)c(O)c1 (configuration not stated)	.	-	.	51	.
Cc1cccnc1Nc1nc(-c2ccccn2)cs1	-	-	-	.	-
O=Cc1cn(-c2ccc(F)cc2)c2ccccc12	-	.	.	.	.
CCOC(=O)C(C)Sc1cc(CS(=O)(=O)c2ccccc2)nc(-c2ccccc2)n1 (configuration not stated)	-	-5.8	.	.	.
Cn1cccc1Cc1nnc(SCC(=O)Nc2ccc3c(c2)OCCO3)n1CCc1ccccc1	.	-11	-	-	-
CCCn1c(SCC(=O)N2CCN(c3ccccc3)CC2)nc2ccccc2c1=O	-	-6.2	-	-	-
O=C(CN(c1ccc(F)cc1)S(=O)(=O)c1ccc2c(c1)OCCO2)NCc1ccccc1	-	-	-	.	-
O=C(N/N=C/c1cc2ccccc2nc1Cl)/C(=C/c1cccs1)NC(=O)c1ccccc1	-	-5.9	-	.	-
COc1cc(C(=O)NC(=S)Nc2ccc(N3CCCC3)cc2)cc(OC)c1OC	.	.	-	.	-
C/C(N)=C(/C#N)C(=O)CSc1nc2ccccc2c(=O)n1-c1ccc(C)c(Cl)c1	.	.	-	.	-
